Assay in all cases: NCI-60 one-dose screen, 48 h (100 = growth as untreated, 0 = no growth, -100 = all killed)
Details in all cases: 10 µM unless noted

Assay [1] deals with DU-145 prostate.
For assay [2], the system named is K-562 leukemia.
For assay [3], the system named is MALME-3M melanoma.
Assay [4] relates to MDA-MB-231 breast.
In assay [5] the test system is RXF 393 renal.
Assay [6] relates to SF-268 CNS.
Assay [7] deals with SF-295 CNS.
Assay [8] has as its system SF-539 CNS.
Assay [9] concerns UACC-257 melanoma.
In assay [10] the test system is M14 melanoma.
Assay [11] concerns HCT-15 colon.
In assay [12] the test system is HT29 colon.
Assay [13] concerns SNB-75 CNS.
Assay [14] concerns SNB-19 CNS.
In assay [15] the test system is U251 CNS.
For assay [16], the system named is PC-3 prostate.
For assay [17], the system named is SK-MEL-5 melanoma.
The test system of assay [18] is UACC-62 melanoma.
For assay [19], the system named is LOX IMVI melanoma.
For assay [20], the system named is SK-MEL-28 melanoma.

This is part of a sample that, as a whole, favours compounds with a hit. Of some 83,000 tested, about 20% had one in any assay.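 Compound tested at a single concentration for 48 hours in 96-well plates; a percent growth value below 10 was scored as active.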 Unmarked numbers belong to inactive results. Active and inactive are the calls of the source.

Take `O=C1c2cc(Cl)ccc2S(=O)(=O)c2c(NCCCNCCO)nc3ccccc3c21`: the growth in assay [1] was -24.7% (active); in assay [2], 0.0837% (active); in [3], -81.4% (active); in assay [4], -70.7% (active); in assay [5], -36.5% (active); in assay [6], 31.8%. In addition, the growth is 40.6% in [7]; -18% (active) in [8]; 10.3% in assay [9]; -37.9% (active) in assay [10]; -65.4% (active) in assay [11]; -78.8% (active) in [12]. For the same molecule, the growth in assay [13] was 32.6%; in [14] it was 56.4%; in assay [15], -15.8% (active); in [16], -14.2% (active); in [17], 11.3%; in assay [18] it was 2.05% (active). Further, the growth in [19] was -76.8% (active); in assay [20] it was 6.11% (active).

Consider `O=C(Nc1ccc(-c2nc(N3CCOCC3)c3cccn3n2)cc1)Nc1cccnc1`, for which the growth is 5.28% (active) in assay [1]; 15.2% in assay [2]; -29.9% (active) in [3]; -0.801% (active) in assay [4]; -30.5% (active) in assay [5]; 11.9% in [6]. Besides, the growth is -36.4% (active) in assay [7]; -39.8% (active) in assay [8]; -11.7% (active) in assay [9]; -0.739% (active) in assay [10]; 6.69% (active) in assay [11]; 7.6% (active) in assay [12]. Moreover, the growth in assay [13] is -26.5% (active); in assay [14], 5.92% (active); in assay [15], 7.85% (active); in [16] it was 3.8% (active); in [17], -71.5% (active); in assay [18], -28.6% (active). Further, the growth in assay [19] is -1.37% (active); in [20], -17.3% (active).

Take `C#CCOc1cccc(Nc2ncnc3ccc(NC(=O)CCl)cc23)c1`: the growth in assay [1] is -1.66% (active); in assay [2] it was -13.1% (active); in assay [3], -76.3% (active); in assay [4], -37.8% (active); in [5] it was -77.1% (active); in [6] it was -8.71% (active). The growth in assay [7] was -67.7% (active); in [8], -86.6% (active); in assay [9], -67.1% (active); in assay [10], -47.8% (active); in [11], -41.6% (active); in assay [12], -78.6% (active). Moreover, the growth in assay [13] is 28%; in assay [14], -23.7% (active); in assay [15] it was -60.7% (active); in assay [16], -59.3% (active); in assay [17], -92.8% (active); in assay [18], -67.5% (active). Besides, the results for the growth in [19] and in [20] were -75.4% (active) and -17.2% (active), respectively.

As for `O=C(CSc1nc(-c2ccccc2)[nH]c1S(=O)(=O)c1ccccc1)NC1CC1`, the growth was 112% in assay [1]; 87.4% in [2]; 103% in [3]; 90.1% in [4]; 4.36% (active) in assay [5]; 102% in assay [6]. The growth in assay [7] is 36.3%; in [8], 103%; in [9], 87.4%; in [10], 96.4%; in assay [11], 28.2%; in assay [12], 95.1%. Further, the growth is 98.1% in assay [13]; 101% in [14]; 20.1% in assay [15]; 80.8% in [16]; 35.6% in assay [17]; 94.6% in assay [18]. Besides, the growth in assay [19] was 44.8%; in [20], 120%.

As for `CC(=O)N(N=Nc1ccccc1)c1cccc2ccccc12`, the growth was 9.87% (active) in assay [1]; 89.5% in assay [2]; 128% in assay [3]; 78.2% in assay [4]; 89.6% in assay [5]; 92.8% in assay [6]. Further, the growth was 68.2% in assay [7]; 111% in [8]; 103% in assay [9]; 90.9% in [10]; 17.1% in assay [11]; 35.2% in assay [12]. Moreover, the growth is 129% in assay [13]; 106% in assay [14]; 81.7% in assay [15]; 68.1% in assay [16]; 84.3% in [17]; 75.3% in [18]. Moreover, the figures for the growth in assay [19] and in assay [20] were 76.5% and 100%, respectively.

For the molecule `CC12CCC3c4ccccc4CCC3(CO1)C2` (stereo not given), the growth in assay [1] was 121%; in assay [2], 99.9%; in assay [3] it was 95.1%; in [4], 124%; in [5], 93.4%; in assay [6], 107%. In addition, the growth in [7] was 77.2%; in [8] it was 104%; in assay [9], 110%; in assay [10], 128%; in assay [11], 108%; in [12], 100%. For the same molecule, the growth was 89.7% in assay [13]; 114% in assay [14]; 107% in assay [15]; 88% in [16]; 102% in [17]; 105% in assay [18]. In addition, the growth in assay [19] was 101%; in [20], 99.9%.

Turning to `CCOC(=O)CSc1ncnc2c1c(-c1ccccc1)c(-c1ccccc1)n2-c1ccc(C)cc1`, the growth in [1] is 74.4%; in assay [2] it was 38%; in assay [3], 62.1%; in assay [4], 85.7%; in assay [5], 105%; in assay [6] it was 86.2%. In addition, the growth in [7] is 76.2%; in assay [8] it was 86.2%; in assay [9] it was 51.9%; in assay [10], 75.6%; in assay [11] it was 106%; in [12], 63.9%. Further, the growth was 87.8% in assay [13]; 63.4% in assay [14]; 49.1% in assay [15]; 51.9% in assay [16]; 44.9% in [17]; 57.1% in assay [18]. The results for the growth in [19] and in assay [20] were 78.4% and 87.6%, respectively.

With `COc1ccc(C(=O)Nc2cccc(C3CC(=O)c4c(cc(OC)c(OC)c4OC)O3)c2)cc1` (stereo not given), the growth in [1] was 2.98% (active); in [2], 7.66% (active); in assay [3], 31.4%; in [4] it was 41.9%; in [5] it was -8.37% (active); in [6], 46.6%. Moreover, the growth in assay [7] is 9.55% (active); in assay [8] it was -29.7% (active); in assay [9], 46.2%; in [10], -23.9% (active); in assay [11], 13.3%; in [12], 6.28% (active). Further, the growth in [13] was -11.4% (active); in [14] it was 18.3%; in assay [15] it was 9.47% (active); in assay [16], 20.4%; in assay [17] it was 9.7% (active); in [18], 25.5%. Moreover, the growth in assay [19] is 26.1%; in [20] it was 56.3%.

Source of the values: PubChem BioAssay (NCI).
